Experimental data as given in PubChem BioAssay (NCI).
Several values for one entry are separate records, joined by “and”; a condition that tells them apart may be missing. Equal values may be shown once. Compounds without any hit were thinned out: in the full panel of roughly 83,000, 20% have a hit.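 Growth was measured after 48 h exposure to one concentration of compound in 96-well plates. Values under 10 count as active.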 Values without a mark were called inactive. Activity calls are given as the source filed them. Where a SMILES comes first, the peptide text is derived from it. The star is where a group is joined. Trt = c1ccc(C(c2ccccc2)(c2ccccc2)*)cc1; Cbz = O=C(OCc1ccccc1)*

Key:
Test in all cases: NCI-60 one-dose screen, 48 h (100 = growth as untreated, 0 = no growth, -100 = all killed)
SR leukemia = conditions: 10 µM unless noted
RPMI-8226 leukemia = conditions: 10 µM unless noted
OVCAR-8 ovarian = conditions: 10 µM unless noted
OVCAR-5 ovarian = conditions: 10 µM unless noted
OVCAR-4 ovarian = conditions: 10 µM unless noted
SK-OV-3 ovarian = conditions: 10 µM unless noted
IGROV1 ovarian = conditions: 10 µM unless noted
OVCAR-3 ovarian = conditions: 10 µM unless noted
HS 578T breast = conditions: 10 µM unless noted
NCI/ADR-RES ovarian = conditions: 10 µM unless noted
T-47D breast = conditions: 10 µM unless noted
BT-549 breast = conditions: 10 µM unless noted
SW-620 colon = conditions: 10 µM unless noted
MCF7 breast = system: MCF7 breast
HCC-2998 colon = conditions: 10 µM unless noted
KM12 colon = conditions: 10 µM unless noted
HCT-116 colon = conditions: 10 µM unless noted
MDA-MB-435 melanoma = conditions: 10 µM unless noted

| SMILES | growth (SR leukemia) | growth (RPMI-8226 leukemia) | growth (OVCAR-8 ovarian) | growth (OVCAR-5 ovarian) | growth (OVCAR-4 ovarian) | growth (SK-OV-3 ovarian) | growth (IGROV1 ovarian) | growth (OVCAR-3 ovarian) | growth (HS 578T breast) | growth (NCI/ADR-RES ovarian) | growth (T-47D breast) | growth (BT-549 breast) | growth (SW-620 colon) | growth (MCF7 breast; 10 µM) | growth (HCC-2998 colon) | growth (KM12 colon) | growth (HCT-116 colon) | growth (MDA-MB-435 melanoma) | growth (MCF7 breast; 100 µM) |
| --- | --- | --- | --- | --- | --- | --- | --- | --- | --- | --- | --- | --- | --- | --- | --- | --- | --- | --- | --- |
| CC1=CC(O)C2CC1C2(C)C (centres undefined) | 101% and 97.3% | 111% and 107% | 105% and 104% | 104% and 110% | 99.7% and 108% | 94.3% and 104% | 101% and 99.3% | 110% and 113% | 97.5% and 106% | 108% and 109% | 96% and 106% | 98.9% | 105% and 108% | 101% and 98.9% | 95.4% and 112% | 101% and 114% | – | – | – |
| Cc1ccnc(NC(c2ccccc2)c2ccc3cccnc3c2O)c1 (centres undefined) | 10% | 51.5% | 28.1% | 69.9% | 20.6% | 57.5% | 36.5% | 19.5% | 66.9% | 22.4% | 54.7% | 57.1% | 48.9% | 22.4% | 27.3% | 32.8% | 31.8% | – | – |
| OC(CNc1ccnc2cc(Cl)ccc12)CNc1ccnc2cc(Cl)ccc12 | 2.51% (active) | 92.6% | 52.5% | 79.5% | 48% | 113% | 87.6% | 43.6% | – | 106% | 9.13% (active) | 85.2% | -31.2% (active) | 18.5% | 46.1% | 44.5% | 5.7% (active) | -43.6% (active) | – |
| COc1cc(/C=C/C(C)=O)ccc1O | 93.2% and 89.3% | 116% | 104% and 105% | 92.3% and 102% | 108% and 103% | 94% and 112% | 101% and 119% | 100% and 106% | 113% | 107% and 100% | 97.2% and 106% | 104% | 104% and 110% | 96.8% and 98.8% | 102% and 104% | – | 104% and 103% | – | – |
| O[C@H]1[C@H]2c3cc4c(cc3CN3CCC(=C[C@@H]1O)[C@H]23)OCO4 | 32.7% | 23.1% | 26.7% | 34.5% | 16.5% | 22% | 40.8% | 34.5% | 42.7% | 19.1% | 34.5% | 71.2% | 30.4% | 11.7% | 18.9% | 21.2% | 13.5% | – | – |
| C/C=C1\SC(=S)NC1=O | 101% | 101% | 103% | 94.9% | 101% | 92.4% | 105% | 111% | 104% | 107% | 92.6% | 95.7% | 112% | 86.9% | 85% | 106% | – | 101% | – |
| CC(C)c1ccc2nc3ccc(C(=O)NCCN4CCN(c5ccccc5)CC4)cn3c(=O)c2c1 | 51.7% | 20.5% | 46.8% | 91.1% | 63.9% | 93.4% | 78.7% | 77.5% | – | 32.2% | 28.5% | 51.3% | 87.4% | 58.8% | 75.9% | 67.2% | 53.6% | 58.7% | – |
| Cc1ccc2nc(-[n+]3cc4ccccc4cc3C)ccc2c1 | 33.2% | 15.1% | 33.6% | 61.4% | 28.6% | 38.3% | 46.4% | 44.6% | 67.3% | 109% | 15.3% | 0.0135% (active) | 55.8% | 20.3% | 42.1% | 31.5% | 25.8% | – | – |
| O=C(Nc1ccc(F)cc1)ON=C1CCCCC1 | 84.9% [100 µM] | 93.9% [100 µM] | 106% [100 µM] | 97.9% [100 µM] | 99.1% [100 µM] | 129% [100 µM] | 102% [100 µM] | 108% [100 µM] | 99% [100 µM] | 105% [100 µM] | 79% [100 µM] | 106% [100 µM] | 99.8% [100 µM] | – | 106% [100 µM] | 92.9% [100 µM] | – | – | 98.2% |
| CCOC(=O)/C=C/c1ccc([N+](=O)[O-])o1 | 16.2% | 74.7% | 11.4% | 75% | 97.4% | 106% | 77.5% | 17.1% | 98.1% | 50.6% | – | 62.7% | 8.72% (active) | 25.5% | 95.7% | 87.4% | -54.3% (active) | – | – |
| CCN1/C(=C\c2cc[n+](CC)c3ccccc23)C=Cc2ccccc21 | 15.7% | 12.6% | 9.96% (active) | 11.7% | 12.9% | 3.69% (active) | 29.8% | 11.8% | 37.4% | 86.9% | 2.9% (active) | 10.8% | 8.76% (active) | 8.12% (active) | 23% | 1.57% (active) | 11.9% | – | – |
| CN(C)c1ccc(/C=N/N=C(\C#N)[S][Sn]([Cl])([c]2ccccc2)[c]2ccccc2)cc1 | 5.61% (active) | -13.8% (active) | 60.6% | 13.1% | 28.1% | 99.7% | 43% | -80.1% (active) | 61.7% | 66.9% | -65.8% (active) | 57.5% | -52.2% (active) | -81.9% (active) | 63.5% | 63.3% | -59.4% (active) | – | – |
| O=C1c2ccccc2C(=O)N1c1ccccc1 | 85.7% | 119% | 98.6% | 107% | 105% | 99.1% | 105% | 108% | 119% | 105% | 95.7% | 107% | 109% | 96.6% | 102% | 107% | – | – | – |
| CCOC(=O)c1c(C)[nH]c(CO)c1C | 101% | 97.8% | 101% | 104% | 105% | 102% | 98% | 103% | – | 105% | 93.5% | 109% | 109% | 91.6% | 109% | – | 100% | 111% | – |
| COC(=O)C(CSC(c1ccccc1)(c1ccccc1)c1ccccc1)NC(=O)C(CC(N)=O)NC(=O)OCc1ccccc1 (stereo not drawn) (Cbz-Asn-Cys(Trt)-OMe; configuration not given here) | -43.7% (active) | 2.8% (active) | 13.1% | 67% | 39.5% | 14.2% | 48.6% | -5.78% (active) | -20.4% (active) | 63.2% | -0.975% (active) | 50.6% | 62.6% | 32.3% | -18.7% (active) | 33% | – | -37.3% (active) | – |
| CC(C)(C)CC(C)(C)c1ccc(OCCSC(=N)N)cc1 | -37.7% (active) | 2.8% (active) | 56.2% | 79.3% | 41.2% | 89.6% | 77.1% | 46.7% | 91.4% | 71.7% | 7.82% (active) | 104% | -12.1% (active) | 9.08% (active) | -16% (active) | – | – | – | – |
